Inconclusive results are not listed. Where a call stands in place of a potency, no number is given. Activity calls are given as the source filed them. The call rests on the fitted dose curve.
Assay: Primary qHTS for Huh7 cytotoxicity: counterscreen for inhibitors of MERS-S pseudotyped particle cell entry (AID 1479147)
Conditions: cell viability read-out; series mostly up to 57.1 µM; activity change, negative = cytotoxicity: at the top concentration

SMILES	outcome
CCOC(=O)c1cc(=O)c2c(OCC(COc3cccc4oc(C(=O)OCC)cc(=O)c34)OC(=O)[C@@H](N)CCCCN)cccc2o1	inactive
O=C(OCC(O)CO)c1ccccc1Nc1ccnc2c(C(F)(F)F)cccc12 (stereo not drawn)	inactive
Nc1ccn([C@H]2CC[C@@H](CO)O2)c(=O)n1	inactive

Assay: Primary qHTS for inhibitors of MERS-S pseudo-typed particle cell entry (AID 1479149); further: nearly all actives have a fitted effect of over 60% in size; further: potency means the concentration at half of the fitted maximal effect
Conditions: MERS-S pseudotyped particle entry, luciferase; series mostly up to 57.1 µM; activity change, negative = inhibition: at the top concentration

SMILES	activity change, negative = inhibition	outcome	Potency
Cc1ccc(N(CC2=NCCN2)c2cccc(O)c2)cc1	-18.5% (inactive)	–	–
CCc1oc2ccccc2c1C(=O)c1cc(Br)c(O)c(Br)c1	–	inactive	–
CC(=O)OCC(=O)Nc1cc(C#N)cc(NC(=O)COC(C)=O)c1Cl	–	inactive	–
O=C(OCc1ccccc1)c1ccc(O)cc1	–	inactive	–
COC1=C(OC)C(=O)C(CCCCCCCCCCO)=C(C)C1=O	-4.51% (inactive)	–	–
CCCC(=O)O[C@]1(C(=O)CC)CC[C@H]2[C@@H]3CCC4=CC(=O)CC[C@]4(C)[C@H]3[C@@H](O)C[C@@]21C	–	inactive	–
CC(=O)OCC(=O)NCCCOc1cccc(CN2CCCCC2)c1	–	inactive	–
CCN(CC)CCOC(=O)C(Cc1cccc2ccccc12)CC1CCCO1 (stereo not drawn)	-14.9% (inactive)	–	–
CN(C)CC[C@@H](c1ccc(Cl)cc1)c1ccccn1	-3.44% (inactive)	–	–
Cn1cc(C(=O)[C@@H]2CCc3nc[nH]c3C2)c2ccccc21	–	inactive	–
CCCCCCCCCCCCOS(=O)(=O)O	–	inactive	–
CCOC(=O)c1ccc(OC(=O)CCCCCN=C(N)N)cc1	-12.1% (inactive)	–	–
O=c1oc2c(O)c(O)cc3c(=O)oc4c(O)c(O)cc1c4c23	–	inactive [at 26.4 µM]	–
CCCCCCOC(=O)NC(=N)c1ccc(NCc2nc3cc(C(=O)N(CCC(=O)OCC)c4ccccn4)ccc3n2C)cc1	–	–	10 µM (active)
CCOC(=O)[C@H](CCc1ccccc1)N[C@@H](C)C(=O)N(CC(=O)O)C1Cc2ccccc2C1	–	inactive	–

From PubChem BioAssay (NCATS)
